Results: PubChem BioAssay (Tox21)
Inconclusive results are not listed. Unmarked numbers belong to inactive results. Calls come from the whole dose curve; as a rule, active = well fitted cell-killing curve with a large enough effect in the repeat runs; inconclusive = weak or mixed curves, or effect the other way; inactive = flat fitted curve, though single readings scatter.

Assay: Caspase-3/7 induction in HepG2 cells by small molecules, qHTS cell viability counter screen (AID 1346981); note: nearly all actives have a fitted effect of over 30% in size
Conditions: CellTiter-Fluor fluorescence, 17 h; series mostly up to 92.4 µM; activity change, negative = cytotoxicity: at the top concentration
Excerpt: U.S. Tox21 Program National Center for Advancing Translational Sciences [NCATS] NIH Chemical Genomics Center [NCGC] U.S. Environmental Protection Agency [EPA] National Institutes of Environmental Health Sciences [NIEHS] National Toxicology Program [NTP] U.S. Food and Drug Administration [FDA] Tox21 Assay Overview: Apoptosis is a process of programmed cell death and plays a central role in the development of multicellular organisms. It is a highly regulated process and induces cell death by activating caspases, which are the members of cysteine aspartic acid-specific protease (caspase) family. Caspases involved in apoptosis are classified by their mechanism of action as initiator caspases (caspase-2, -8, -9 and -10) and executioner caspases (caspase-3, -6, and -7). Inhibition of apoptosis results in number of cancers, autoimmune diseases, inflammatory diseases and viral infection. To identify small molecule compounds that induce apoptosis, a homogeneous, luminescent Caspase-Glo 3/7 assay was used. Wild type HepG2 cells were used to screen Tox21 libraries for identifying caspase-3/7 activity inducers. Also cytotoxicity of the compounds was tested in parallel by measuring the cell viability using CellTiter-Fluor assay system in the same wells.
Tox21 Assay Protocol Summary: HepG2 cells were dispensed at 2,000 per well in 5uL of culture medium into white solid bottom 1536-well plates (Corning Life Sciences, Corning, NY) using a Multidrop Combi (Thermo Scientific, Waltham, MA) dispenser. The assay plates were incubated at 37 C and 5% CO2 for 5hr, and then 23nL of compounds dissolved in DMSO and positive control were transferred using a Pintool station ([…], San Diego, CA). The assay plates were incubated at 37C and 5% CO2 for 17hr. For cytotoxicity read, after 16hr incubation at 37C, 1uL CellTiter-Fluor reagent (Promega Corporation, Madison, WI) was added to each well of the assay plates using Flying Reagent Dispenser (FRD, Aurora Discovery, San Diego, CA). After 1hr incubation at 37C and 5% CO2, the fluorescence signal was quantified using a ViewLux plate reader (PerkinElmer, Shelton, CT).
% is set by controls: 0 for no effect and ±100 for the full control effect.

Row | SMILES | activity change, negative = cytotoxicity
1 | CCc1ccc(C(=O)C(C)CN2CCCCC2)cc1 (stereo not given) | 6.31% [at 42.5 µM]
2 | C(/C=C/C=C/Nc1ccccc1)=Nc1ccccc1 | 8.68%
3 | O=C(OC1C[C@H]2CC[C@@H](C1)[N+]21CCCC1)C(O)(c1ccccc1)c1ccccc1 (stereo not given in full) | 4.22% [at 42.5 µM]
4 | CCC(C(=O)O)c1ccc(N2Cc3ccccc3C2=O)cc1 (stereo not given) | 3.61% [at 42.5 µM]
5 | NC(=O)c1cc[n+](CC2=C(C(=O)[O-])N3C(=O)[C@@H](NC(=O)Cc4cccs4)[C@H]3SC2)cc1 | -6.17% [at 42.5 µM]
6 | O=C(O)c1ccncc1 | 0.699%
7 | CCCOC(C)=O | 6.54%
8 | Cc1cc(C)c(C)c(O)c1 | 4.78%
9 | CC(C(=O)O)c1ccc2c(c1)Cc1cccnc1O2 (stereo not given) | 7.87% [at 42.5 µM]
10 | C=CC(=O)OCCCCCCCCCC | 5.08%
11 | O=Cc1ccc([N+](=O)[O-])cc1 | 0.564%
12 | COC(=O)c1cc(Cl)ccc1[N+](=O)[O-] | -0.926%
13 | CC(=O)c1cccnc1 | 1.05%
14 | O=C(NC1CCN(CCc2c[nH]c3ccccc23)CC1)c1ccccc1 | -3.27% [at 42.5 µM]
15 | Cc1cccc(C)c1NC(=O)CN1CCCC1 | 1.24% [at 42.5 µM]
16 | Nc1ccc(C(=O)Oc2ccccc2)c(O)c1 | -0.253% [at 42.5 µM]
17 | CCOC(OCC)OCC | 6.54%
18 | C[Si](C)(C)O[Si](C)(C)O[Si](C)(C)C | 4.99%
19 | CCCCCCCCCCCCCCCCCCCl | -0.332% [at 8.39 µM]
20 | Cc1cc(N)n(-c2ccccc2)n1 | -1.88%

Row | SMILES | activity change, negative = cytotoxicity
21 | Cc1nc(C)c(C)nc1C | 2.06%
22 | CCCCCCCCCCCCCCCCC(=O)O | 0.436% [at 42.5 µM]
23 | CC(=O)Nc1cccc(N)c1 | -1.08%
24 | CCCCCCCCOCCCN | 0.365%
25 | S=c1[nH][nH]c(=S)s1 | 7.84%
26 | CC/C=C\CCO | 4.91%
27 | CC(Cc1ccccc1)(NC(=O)CN)c1ccccc1 (stereo not given) | -5.69% [at 42.5 µM]
28 | C[C@@H](O)[C@H]1C(=O)N2C(C(=O)O)=C(S[C@@H]3CN[C@H](CNS(N)(=O)=O)C3)[C@H](C)[C@H]12 | -0.502% [at 42.5 µM]
29 | CCCc1nc(C)c2c(=O)[nH]c(-c3cc(S(=O)(=O)N4CCN(CC)CC4)ccc3OCC)nn12 | -0.701% [at 42.5 µM]
30 | Cc1c(N=C=O)cccc1N=C=O | -0.933%
31 | CCCC1CCOC(C)S1 (stereo not given) | 0.471%
32 | OCCOc1cccc(OCCO)c1 | 5.5%
33 | CCCN(C1CCN(C(=O)C2CCNCC2)CC1)[C@@H]1CCc2ccc(OC)cc2C1 | -1.73%
34 | O=C(O)CCc1nc2ccccc2[nH]1 | -1.31% [at 42.5 µM]
35 | CC(C)(C)c1cc(C=O)cc(C(C)(C)C)c1O | 2.84% [at 42.5 µM]
36 | COc1cccc([C@H](O)C2CCN(CCc3ccc(F)cc3)CC2)c1OC | -2.05%
37 | O=C(Nc1ccc2c(c1)Cc1ccccc1-2)C(F)(F)F | 0.569%
38 | O=[N+]([O-])c1ccc(Cl)cc1Cl | 1.14%
39 | O=P(c1ccccc1)(c1ccccc1)c1ccccc1 | 1.22%
40 | C[C@]12CCC(=O)C=C1[C@@H]1C[C@@H]1[C@H]1[C@@H]3[C@@H]4C[C@@H]4[C@@]4(CCC(=O)O4)[C@@]3(C)CC[C@@H]12 | -8.46% [at 42.5 µM]
